SMILES strings stand for the structures. Values without a mark were called inactive. Cut-off read from the data, not from the text of the source, unless noted: active = inhibition above about 37%; inactive = the rest.

As a reminder, the inhibition is the relative decrease from the control value, in per cent.

One test deals with Hepatitis C virus NS3 helicase. As to the kind of experiment: HCV NS3 helicase inhibitors, primary screen, biochemical, fluorescence polarization, LOPAC1280 library (AID 687035). The conditions noted are these: Purified HCV NS3 helicase, Cy5-dT15 ssDNA binding fluorescence polarization; hits give high values; concentration not given here. On the technique in general: Fluorescence polarisation rises when a labelled molecule tumbles more slowly, as on binding a larger partner.
Consider `COc1cc2nc(N3CCN(C(=O)OCc4ccccc4)C(C(=O)NC(C)(C)C)C3)nc(N)c2cc1OC` (centres undefined), for which the inhibition was -3%.

With `O=C(O)[C@@H]1C[C@H](C(=O)O)N1`, the inhibition is -1%.

In the case of `O=C(O)/C=C/C(O)c1ccc(Cl)cc1` (centres undefined), the inhibition is 1%.

In the case of `NCCNC(=O)c1ncsc1-c1cccc(F)c1`, the inhibition was -3%.

As for `CN1CCc2cc(O)c(O)cc2C(c2ccccc2)C1` (centres undefined), the inhibition was -5%.

As to `Ic1ccc(N2CCN(Cc3c[nH]c4ncccc34)CC2)cc1`, the inhibition was 6%.

As to `CCCCN1CCC(n2c(=O)[nH]c3ccccc32)CC1`, the inhibition is -2%.

Consider `CCCCCCCCCCCCCCCCCCNC(=O)OCC(COP(=O)([O-])OCC[n+]1ccsc1)OC` (centres undefined), for which the inhibition was 0%.

For `O=C(O)[C@@H]1C[C@@H](C(=O)O)N1`, the inhibition was -1%.

Consider `CC(COc1ccc(/C=C/c2ccccc2)cc1)[N+](C)(C)C` (centres undefined), for which the inhibition is -1%.

Turning to `CCCn1c(=O)c2[nH]c(-c3ccc(OCC(=O)NCCN)cc3)nc2n(CCC)c1=O`, the inhibition was -2%.

Consider `COc1ccccc1N1CCN(CCN(C(=O)c2ccc(I)cc2)c2ccccn2)CC1`, for which the inhibition is -4%.

Test system in a further test: not listed separately
The test is described as follows: Cy5 fluorescence quenching or enhancement artefacts, artefact control for HCV NS3 helicase inhibitor project, biochemical, LOPAC1280 (AID 687037; call rule not given here). The conditions noted are these: Cy5-DNA-NS3h complex fluorescence interference counterscreen. In general terms: Counterscreens check selectivity or assay interference.
Take `COc1cc2nc(N3CCN(C(=O)OCc4ccccc4)C(C(=O)NC(C)(C)C)C3)nc(N)c2cc1OC` (centres undefined): the fluorescence ratio (interference) is 1.

Regarding `O=C(O)[C@@H]1C[C@H](C(=O)O)N1`, the fluorescence ratio (interference) was 1.1.

As to `O=C(O)/C=C/C(O)c1ccc(Cl)cc1` (centres undefined), the fluorescence ratio (interference) is 1.

Turning to `NCCNC(=O)c1ncsc1-c1cccc(F)c1`, the fluorescence ratio (interference) was 1.

Turning to `CN1CCc2cc(O)c(O)cc2C(c2ccccc2)C1` (centres undefined), the fluorescence ratio (interference) was 1.

On to `Ic1ccc(N2CCN(Cc3c[nH]c4ncccc34)CC2)cc1`, for which the fluorescence ratio (interference) was 0.9.

Take `CCCCN1CCC(n2c(=O)[nH]c3ccccc32)CC1`: the fluorescence ratio (interference) is 1.

`CCCCCCCCCCCCCCCCCCNC(=O)OCC(COP(=O)([O-])OCC[n+]1ccsc1)OC` (centres undefined): the fluorescence ratio (interference) is 1.

In the case of `O=C(O)[C@@H]1C[C@@H](C(=O)O)N1`, the fluorescence ratio (interference) is 1.

For `CC(COc1ccc(/C=C/c2ccccc2)cc1)[N+](C)(C)C` (centres undefined), the fluorescence ratio (interference) was 1.

As to `CCCn1c(=O)c2[nH]c(-c3ccc(OCC(=O)NCCN)cc3)nc2n(CCC)c1=O`, the fluorescence ratio (interference) is 1.

For the compound `COc1ccccc1N1CCN(CCN(C(=O)c2ccc(I)cc2)c2ccccn2)CC1`, the fluorescence ratio (interference) is 0.9.
